PP1 counter: PP1-alpha (human) inhibition in PP5 counter-screen; P62136; purified PP1alpha, OMFP fluorescence; inhibition, % at 6.7 µM; 320,000 tested, 0.9% active; AID 2235;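 active means inhibition above the mean inhibition of all tested compounds plus 3 SD, computed separately for each screening campaign, cut at about 15% in these data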
Target sequence (P62136 whole entry, looked up): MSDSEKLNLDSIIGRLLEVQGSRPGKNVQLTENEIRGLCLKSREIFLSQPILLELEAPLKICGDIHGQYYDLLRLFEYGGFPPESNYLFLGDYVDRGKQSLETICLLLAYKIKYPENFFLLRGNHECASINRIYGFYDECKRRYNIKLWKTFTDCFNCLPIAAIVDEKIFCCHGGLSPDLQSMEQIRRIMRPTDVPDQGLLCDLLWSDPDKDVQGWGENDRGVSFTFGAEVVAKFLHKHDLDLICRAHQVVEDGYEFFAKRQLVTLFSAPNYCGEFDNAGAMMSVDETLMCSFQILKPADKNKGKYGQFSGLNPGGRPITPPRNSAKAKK
PG9 binder: binds the HIV-1 gp120 antibody PG9. TR-FRET gp120-PG9 antibody binding. inhibition, % at 6.7 µM. 360,000 tested, 0.43% active. AID 624416; in the data active means inhibition above about 8.5%
GASC-1 inh: human JMJD2C demethylase inhibition | Q9H3R0 | GST-JMJD2C(1-420) H3K9me3 demethylation, DELFIA europium | inhibition, % at 2.35 µM | 330,000 tested, 0.069% active;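 active means more than half of a compound's replicate wells show inhibition beyond 50%, single wells judged on their own value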;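 further: signal counts dimethyl H3K9 product captured on neutravidin plate; 0% = median of DMSO wells and 100% = 0.3 times that DMSO median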
PP5 inh: PP5 (human) phosphatase inhibition. inhibition, % at 6.7 µM. purified PP5c, OMFP substrate fluorescence. AID 1987. 320,000 tested, 0.18% active. P53041;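 active means inhibition above the campaign's mean inhibition across all tested compounds plus 3 SD, cut at about 9.5% in these data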;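 further: 0% = DMSO only and 100% = 100 µM cantharidin control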
NR1D1 modulator: Rev-erb alpha (human) modulation; Rev-erbα–FITC-DNA binding, fluorescence polarization, 90 min; activity, % at 10 µM; 370,000 tested, 0.79% active; AID 1259318;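 active means activity above about 14%, limit read from the data; passing the limit was not always enough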;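 further: 0% = DMSO wells with 35 nM protein and 100% = DMSO wells with 750 nM protein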
proKLK7 act: activates the human kallikrein-7 zymogen; P49862; purified proKLK7, EDANS-DABCYL substrate fluorescence; 100% is mature enzyme control, 0% vehicle; activation, % at 7 µM; 370,000 tested, 0.9% active;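 active means activation above the mean of all tested compounds plus 3 SD, computed per campaign excluding outliers beyond control limits, cut at about 13% in these data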
Target sequence (P49862 whole entry, looked up): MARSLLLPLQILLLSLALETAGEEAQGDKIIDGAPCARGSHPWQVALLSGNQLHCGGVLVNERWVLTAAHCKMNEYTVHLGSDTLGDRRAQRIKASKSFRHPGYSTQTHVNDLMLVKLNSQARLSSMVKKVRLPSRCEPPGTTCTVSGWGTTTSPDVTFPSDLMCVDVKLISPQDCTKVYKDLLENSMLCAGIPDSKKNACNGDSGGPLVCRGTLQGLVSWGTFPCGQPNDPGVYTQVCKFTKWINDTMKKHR
PP1 inh confirm: human PP1 phosphatase inhibition, confirmation. shares compounds with PP1 counter. inhibition, % at 6.7 µM. purified PP1alpha, OMFP substrate fluorescence. 1,900 tested, 52% active. AID 2358;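 active means mean PP1 inhibition above a set limit taken from the earlier primary screen, cut at about 15% in these data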
PP5 inh counter: inhibits human PP5 phosphatase in PP1 counter-screen | shares compounds with PP1 counter | AID 2360 | purified PP5c, OMFP fluorescence | 1,900 tested, 4% active | inhibition, % at 6.7 µM;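 active means mean PP5 inhibition over triplicate wells above about 9.5% taken from the earlier PP1 screen, limit read from the data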
Numbers without * were called inactive; . = no result given. Shown are actives, neighbours in structure and some others; about 2.8% of the full set was active somewhere.

SMILES	PP1 counter	PG9 binder	GASC-1 inh	PP5 inh	NR1D1 modulator	proKLK7 act	PP1 inh confirm	PP5 inh counter
N#Cc1c(NC(=O)COC(=O)C2CC3C=CC2C3)oc(-c2ccccc2)c1-c1ccccc1 (stereo not drawn)	19*	-2	5	-2	-6	1	10	-3
CCOC(=O)[C@@]12CCC3=C1N(CCC3)C(=O)[C@H](CC(=O)NCCCCc1ccccc1)C2	.	.	.	.	2	1	.	.
Cc1ccccc1NC(=S)NCC1CCN(C(C)c2ccccc2)C1 (stereo not drawn)	25*	-2	8	-1	1	1	-17	-5
Cc1ccc(C(=O)C2CCN(CC(=O)N3CCCC3)CC2)cc1	.	.	.	.	-1	0	.	.
COC(=O)[C@]12C[C@H](CC(=O)NCCc3ccccc3OC)C(=O)N(CCC3=CCCCC3)C1=C[C@H](COCc1ccccc1)O[C@@H]2C	.	-1	.	.	-1	1	.	.
Cc1sc(N(C(=O)CCc2ccccc2)c2ccc(C(=O)O)cc2)nc1-c1ccccc1	20*	0	10	5	10	0	15*	0
O=C(NCCc1ccccc1)OCc1cn(-c2cccc(Cl)c2)nn1	.	.	.	.	-3	0	.	.
COc1cnc(-c2ccccn2)nc1Sc1c(Cl)cccc1Cl	50*	-3	-4	5	12	1	41*	1
COCc1cc(C)nc2sc(C(=O)Nc3ccccc3F)c(N)c12	-3	2	11	0	2	3	.	.
O=C(Nc1ncc(Cc2ccccc2Cl)s1)C1=NCCN1	-4	-3	-11	1	-4	-1	.	.
Cc1cc(C(=O)C(C)OC(=O)c2ccc(NC(=O)CC#N)cc2)c(C)n1-c1ccccc1 (stereo not drawn)	19*	1	3	3	5	0	6	0
CC(C)C(=O)NC(c1ccco1)c1ccc2cccnc2c1O (stereo not drawn)	1	1	2	0	-1	1	.	.
CSCCC(NC(=O)C(Cc1c[nH]c2ccccc12)NC(=O)CCNC(=O)OC(C)(C)C)C(=O)NC(CC(=O)O)C(=O)NC(Cc1ccccc1)C(N)=O (stereo not drawn)	.	.	.	.	-6	.	.	.
Cc1cc2oc(C(=O)Nc3ccc(S(=O)(=O)Nc4nccs4)cc3)cc(=O)c2cc1Cl	39*	4	7	-1	-4	0	31*	-3
S=c1[nH]nc(-c2cccnc2)n1-c1ccc2c(c1)OCCO2	52*	0	1	0	4	0	-2	-4
CC(C)(S)C(N)C(=O)O (stereo not drawn)	.	.	.	.	-4	.	.	.
O=C(O)c1cccc(NC(=S)NC(NC(=O)c2cccc([N+](=O)[O-])c2)C(Cl)(Cl)Cl)c1 (stereo not drawn)	6	1	2	2	-3	0	.	.
Cc1cccc(NC(=O)CN2C(=O)N/C(=C/c3cc(C)n(-c4ccncc4)c3C)C2=O)c1	19*	1	-1	0	-4	1	14	-2
CCCC(=O)NC(c1ccc2c(c1)OCO2)c1cc(Cl)c2cccnc2c1O (stereo not drawn)	20*	.	17	3	.	.	24*	-6
O=C(NCc1ccccc1Br)c1cccc2c1C(=O)c1ccc(N3CCOCC3)cc1S2(=O)=O	28*	.	1	-2	.	.	37*	-7
Cc1ccc(NC(=O)CCC(=O)OCC(=O)c2ccc(-c3ccccc3)cc2)cc1	29*	4	11	-1	-3	0	21*	-3
O=C(Nc1cccc(S(=O)(=O)NC2=NCCC2)c1)c1cc(-c2ccco2)nc2ccccc12	26*	0	4	1	-34	-12	6	-5
O=C(COC(=O)c1ccccc1[N+](=O)[O-])NNC(=O)c1cccs1	-2	-1	1	2	-1	0	.	.
Cc1cc(C)c2nc(NC(=O)c3ccc(OCC4CCCO4)cc3)sc2c1 (stereo not drawn)	0	0	11	-1	12	0	.	.
COC(=O)C1CN(Cc2cn(CCC3OCCO3)nn2)CCS(=O)(=O)N1Cc1ccc(F)cc1 (stereo not drawn)	.	.	.	.	0	-1	.	.
SMILES	PP1 counter	PG9 binder	GASC-1 inh	PP5 inh	NR1D1 modulator	proKLK7 act	PP1 inh confirm	PP5 inh counter
O=C(O)C1C2CCC(O2)C1C(=O)NCCC1=CCCCC1 (stereo not drawn)	61*	.	-23	69*	.	.	31*	41*
COc1ccc2c(CC(=O)N[C@@H](Cc3ccccc3)C(=O)O)cc(=O)oc2c1	2	-1	-14	2	-3	1	.	.
O=c1[nH]c(CN2CCc3ccccc32)nc2scc(-c3cccs3)c12	19*	1	12	-1	1	-1	13	-1
O=c1c2ccccc2c(C=Nc2cccc(S(=O)(=O)NC3=NCCCCC3)c2)c(O)n1Cc1ccccc1	19*	-1	5	-1	2	0	7	-2
Cc1nc(Nc2cnc(/C=C/c3cc(C(=O)Nc4cccc(C(F)(F)F)c4)ccc3C)cn2)cc(N2CCNCC2)n1	23*	.	1	2	.	.	-6	-2
C=CCN1C[C@H](COC(=O)c2cccc(C)c2)Oc2cccc(F)c2S1(=O)=O	.	0	.	.	7	0	.	.
COc1cc(C(=O)Nc2cc(-c3ccccc3)[nH]n2)cc(OC)c1OC	20*	1	35	2	4	0	17*	-3
Cc1cc(C)c(OCC(=O)NCC2CCCO2)c(C)c1 (stereo not drawn)	42*	-1	4	3	-5	0	-1	-2
CN(CCCOC(=O)c1cc2ccccc2o1)C1CN(Cc2cn(Cc3ccccc3Cl)nn2)S(=O)(=O)C1 (stereo not drawn)	.	.	.	.	-3	0	.	.
c1ccc(COc2ccc(-c3sc(Nc4ccccc4)n[n+]3-c3ccccc3)cc2)cc1	20*	.	-9	5	.	.	5	-1
CCOc1ccccc1C(=O)NCC(=O)NCC(c1ccc(OC)cc1)N1CCOCC1 (stereo not drawn)	23*	2	1	-1	-7	-1	-2	-3
COC(=O)C1=C(C)N(Cc2ccc(Br)cc2)C(=S)NC1c1cccc(OC)c1 (stereo not drawn)	.	1	.	.	-1	0	.	.
COc1cc(C2CC=C(C(=O)O)C(c3ccccc3F)N2S(=O)(=O)c2ccc(C)cc2)cc(OC)c1OC (stereo not drawn)	.	.	.	.	0	-1	.	.
Cc1cc(=O)oc2cc(NC(=O)CCC(=O)O)ccc12	4	2	-1	3	-3	1	.	.
